Data on 14 compounds can be found in PubChem BioAssay (NCI).

Compounds without any hit were thinned out: in the full panel of roughly 83,000, 20% have a hit.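 Each cell line was grown in a 96-well plate and treated with one concentration of compound for 48 hours. Values below 10 were considered active.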 The source made the active and inactive calls.

This experiment relates to 786-0 renal. In words: NCI-60 one-dose screen, 48 h (100 = growth as untreated, 0 = no growth, -100 = all killed). The note with it: 10 µM unless noted.
Take `O=C(Nc1cccc2ccccc12)c1cc2ccccc2cc1O`: the growth is 22.2% (inactive). For the compound `COc1cc2c(O)n(CCCN3CCOCC3)c3c4cnc5cccc(c(=O)c3c2cc1OC)c54`, the growth was 19% (inactive). On to `C#CCNC(=O)CC[C@@H](C)[C@H]1CC[C@H]2[C@@H]3CC[C@@H]4CC(=O)CC[C@]4(C)[C@H]3CC[C@]12C`, for which the growth was -71.9% [100 µM] (active). For `COc1ccc(NC(=O)Nc2ccc(-c3cccnc3)cc2N2CCC(CO)CC2)cc1`, the growth was 30.8% (inactive). Take `CC1(C(=O)O)CCC(N)(C(=O)O)C1(C)C` (centres undefined): the growth was 109% (inactive). The result for `COc1ncc(-c2ccc3nccc(C#CCCCCC(=O)NO)c3c2)cc1NS(=O)(=O)c1ccc(F)cc1F` reads -14.5% (active); that for `O=C(O)CC1CCCCC1c1ccccc1` (centres undefined), 103% (inactive); that for `CC(C)=CC/C=C(/C)[C@H]1CC[C@]2(C)[C@@H]1CC[C@@H]1[C@@]3(C)CCC(=O)NC(C)(C)[C@@H]3CC[C@]12C`, -33% [100 µM] (active). The result for `Cc1nc(Cl)c2c(n1)N(C)c1ccc(Cl)cc1C(C)C2` (centres undefined) reads 90% (inactive); that for `Cc1ccc(N)c(O)c1`, 90.8% (inactive); that for `Nc1ccc(Cl)c([N+](=O)[O-])c1`, 107% (inactive).

On to `O=[N+]([O-])c1cccc(N=NNc2cccc([N+](=O)[O-])c2)c1`, for which the growth was 90.4% (inactive). The result for `C=C(C)[C@@H]1CC[C@]2(C)[C@H](CC[C@@H]3[C@@H]([C@@](C)(O)CCC=C(C)C)CC[C@]32C)[C@@]1(C)CCC(=O)N1CCN(C)CC1` reads -92.7% [100 µM] (active). The result for `Cn1cc(-c2noc(C(=O)c3cn(C)c4ncc(Br)cc34)n2)c2ccccc21` reads 91.3% (inactive).
